Source: the antibiotic and cytotoxicity screens of Wong et al. (2023)
In all, about 39,000 compounds went through this assay and about 1,500 (3.8%) were called active. This is one part of a sample in which actives are shown more often than they occur.

These molecules were tested on HSkMC (human skeletal muscle cells) (assay: cytotoxicity call (relative viability < 0.9)). Settings: 10 µM.
For O=C(/C=C/c1cccc(-c2cn(-c3cccc(C(=O)N4CCC5(CC4)C(=O)NCN5c4ccccc4)c3)nn2)c1)NO, the cytotoxicity call was “inactive”.
In the case of COCC#Cc1cnc2c(c1)C(=O)N([C@@H](C)CO)C[C@@H](C)[C@@H](CN(C)S(=O)(=O)c1ccccc1)O2, the cytotoxicity call is reported as “inactive”.
For Cc1[nH]c(=O)[nH]c(=O)c1S(=O)(=O)N1CCN(c2ccccc2)CC1, the cytotoxicity call was “inactive”.
In the case of C[C@H]1CN([C@@H](C)CO)S(=O)(=O)c2ccc(C#CC(C)(C)O)cc2O[C@H]1CN(C)C(=O)C1CCCCC1, the cytotoxicity call is reported as “inactive”.
With Cc1ccc(S(=O)(=O)N[C@@H]2CC[C@H](CC(=O)NCc3ccc(Cl)c(Cl)c3)O[C@H]2CO)cc1 the cytotoxicity call was “inactive”.
For CNC(=O)c1ccccc1N, the cytotoxicity call was “inactive”.
Cc1ccc(S(=O)(=O)Nc2ccc3c(c2)C(=O)N([C@H](C)CO)C[C@H](C)[C@@H](CN(C)C(=O)CCC(F)(F)F)OCCCC[C@H](C)O3)cc1 was tested, and the cytotoxicity call was “inactive”.
For COCC#Cc1ccc2c(c1)O[C@H](CN(C)S(=O)(=O)c1ccc(F)cc1)[C@H](C)CN([C@@H](C)CO)S2(=O)=O, the cytotoxicity call was “inactive”.
C[C@H](CO)N1C[C@H](C)[C@@H](CN(C)Cc2ccc(C(F)(F)F)cc2)Oc2ccc(NC(=O)Nc3ccc(C(F)(F)F)cc3)cc2C1=O was tested, and the cytotoxicity call was “inactive”.
For CN(C)Cc1cn(CC[C@H]2CC[C@@H](NC(=O)Cc3cccnc3)[C@H](CO)O2)nn1, the cytotoxicity call was “inactive”.
C[C@H]1CCCCO[C@H](CN(C)CC2CCCCC2)[C@@H](C)CN([C@@H](C)CO)C(=O)c2cc(NC(=O)Nc3ccc(F)cc3)ccc2O1 was tested, and the cytotoxicity call was “inactive”.
In the case of O=C1c2ccncc2C(=O)N1CO, the cytotoxicity call is reported as “inactive”.
COc1ccc2c3c([nH]c2c1)[C@@H](CO)N(C[C@]13CCN(CC1)CC1CCCCC1)C(=O)Nc1c(noc1C)C was tested, and the cytotoxicity call was “inactive”.
In the case of Cc1ccc(S(=O)(=O)N(C)C[C@@H]2Oc3c(NS(C)(=O)=O)cccc3C(=O)N([C@H](C)CO)C[C@H]2C)cc1, the cytotoxicity call is reported as “inactive”.
With COc1ccc(CN(C)C[C@@H]2OCCCC[C@@H](C)Oc3ccc(NC(=O)Nc4c(C)noc4C)cc3C(=O)N([C@H](C)CO)C[C@@H]2C)cc1 the cytotoxicity call was “inactive”.
With C[C@@H]1CN([C@H](C)CO)C(=O)Cc2cc(NC(=O)Nc3ccccc3)ccc2O[C@H]1CN(C)S(C)(=O)=O the cytotoxicity call was “inactive”.
With Cc1ccc(S(=O)(=O)Nc2ccc3c(c2)C(=O)N([C@H](C)CO)C[C@H](C)[C@@H](CN(C)Cc2ccc(Oc4ccccc4)cc2)O3)cc1 the cytotoxicity call was “inactive”.
With C[C@@H]1CN([C@@H](C)CO)S(=O)(=O)c2ccc(C#C[C@@H](C)O)cc2O[C@H]1CN(C)C(=O)c1ccncc1 the cytotoxicity call was “inactive”.
With C[C@@H]1CN([C@H](C)CO)C(=O)Cc2cc(NC(=O)Nc3ccc4c(c3)OCO4)ccc2O[C@H]1CN(C)Cc1ccc(C(F)(F)F)cc1 the cytotoxicity call was “active”.
COc1ccc(NC(=O)Nc2ccc3c(c2)C(=O)N([C@@H](C)CO)C[C@@H](C)[C@H](CN(C)Cc2ccc(C(F)(F)F)cc2)OCCCC[C@H](C)O3)cc1 was tested, and the cytotoxicity call was “inactive”.
For Cc1noc(C)c1S(=O)(=O)Nc1ccc2c(c1)C(=O)N([C@@H](C)CO)C[C@H](C)[C@@H](CN(C)Cc1ccc(Oc3ccccc3)cc1)O2, the cytotoxicity call was “inactive”.
In the case of C[C@H](CO)N1C[C@H](C)[C@@H](CN(C)Cc2ccc(Cl)c(Cl)c2)Oc2ccc(NC(=O)Nc3ccc(F)cc3)cc2C1=O, the cytotoxicity call is reported as “inactive”.
C[C@@H]1CN([C@@H](C)CO)C(=O)c2cc(NC(=O)Nc3ccc(C(F)(F)F)cc3)ccc2O[C@@H](C)CCCCO[C@@H]1CN(C)Cc1ccccc1 was tested, and the cytotoxicity call was “inactive”.
Cc1cc(-c2ccc(NN=C3C=Cc4c(S(=O)(=O)O)cc(S(=O)(=O)O)c(N)c4C3=O)c(C)c2)ccc1NN=C1C=Cc2c(S(=O)(=O)O)cc(S(=O)(=O)O)c(N)c2C1=O was tested, and the cytotoxicity call was “inactive”.
C[C@@H]1CN([C@H](C)CO)C(=O)c2cc(NC(=O)Cn3cnnn3)ccc2O[C@H]1CN(C)CC1CCCCC1 was tested, and the cytotoxicity call was “inactive”.
CCOC(=O)c1c(CN2CCN(c3ccccc3C)CC2)n(-c2ccccc2)c2cc(Br)c(O)cc12 was tested, and the cytotoxicity call was “active”.
With C[C@H]1CN([C@@H](C)CO)C(=O)c2cc(NS(=O)(=O)c3ccc(Cl)cc3)ccc2O[C@H]1CN(C)Cc1ccc(C(F)(F)F)cc1 the cytotoxicity call was “inactive”.
For C[C@@H]1CN([C@H](C)CO)C(=O)c2cc(NC(=O)Cn3cnnn3)ccc2O[C@H]1CN(C)Cc1ccc(-c2ccccc2)cc1, the cytotoxicity call was “inactive”.
C[C@@H]1CCCCO[C@H](CN(C)C(=O)Cc2ccccc2)[C@H](C)CN([C@@H](C)CO)C(=O)c2cc(NC(=O)Cc3ccccc3)ccc2O1 was tested, and the cytotoxicity call was “inactive”.
For COc1ccccc1CNC(=O)C[C@@H]1C[C@@H]2c3cc(NC(=O)c4ccc5c(c4)OCO5)ccc3O[C@@H]2[C@H](CO)O1, the cytotoxicity call was “inactive”.
In the case of Cc1ccc(S(=O)(=O)N(C)C[C@H]2Oc3c(NC(=O)Nc4ccc(C(F)(F)F)cc4)cccc3C(=O)N([C@@H](C)CO)C[C@H]2C)cc1, the cytotoxicity call is reported as “active”.
In the case of Cc1ccc(S(=O)(=O)N(C)C[C@H]2Oc3ccc(NS(=O)(=O)c4ccc(F)cc4)cc3CC(=O)N([C@H](C)CO)C[C@H]2C)cc1, the cytotoxicity call is reported as “inactive”.
O=C(O)c1cc(F)c2nc(N3[C@@H]4CC[C@H]3C[C@@H](OCc3c(-c5ccccc5OC(F)(F)F)noc3C3CC3)C4)sc2c1 was tested, and the cytotoxicity call was “inactive”.
With COc1ccc(S(=O)(=O)Nc2ccc3c(c2)CC(=O)N([C@H](C)CO)C[C@@H](C)[C@@H](CN(C)Cc2ccc(-c4ccccc4)cc2)O3)cc1 the cytotoxicity call was “active”.
With COc1ccc(C#Cc2ccc([C@H]3[C@@H](CO)N4CCCCN(S(=O)(=O)c5cn(C)cn5)C[C@@H]34)cc2)cc1 the cytotoxicity call was “inactive”.
For C=CCOC(=O)[C@H]1[C@@H]2C(=O)O[C@@H](c3ccccc3)[C@@H](c3ccccc3)N2[C@@H](c2ccc(OCCOC(=O)[C@H]3C[C@H]4C(=O)N5CCC[C@H]5C(=O)N4[C@H]3c3cccc(OCCO)c3)cc2)[C@]12C(=O)Nc1ccccc12, the cytotoxicity call was “inactive”.
With C[C@@H]1CCCCO[C@@H](CN(C)C(=O)Nc2cccc3ccccc23)[C@H](C)CN([C@@H](C)CO)C(=O)c2cc(NS(=O)(=O)c3ccc(F)cc3)ccc2O1 the cytotoxicity call was “inactive”.
In the case of Cn1nnc2c(Cl)ncnc21, the cytotoxicity call is reported as “inactive”.
For C[C@@H]1CN([C@H](C)CO)C(=O)c2cccc(NS(=O)(=O)c3ccc(F)cc3)c2O[C@H]1CN(C)C(=O)Nc1ccc(C(F)(F)F)cc1, the cytotoxicity call was “inactive”.
For C[C@H](CO)N1C[C@H](C)[C@H](CN(C)C(=O)Nc2ccc(C(F)(F)F)cc2)OCCCC[C@H](C)Oc2ccc(NC(=O)Nc3ccc(C(F)(F)F)cc3)cc2C1=O, the cytotoxicity call was “active”.
In the case of C[C@@H]1CN([C@@H](C)CO)C(=O)c2cc(NC(=O)c3ccccc3)ccc2O[C@@H](C)CCCCO[C@H]1CN(C)C(=O)c1ccccc1, the cytotoxicity call is reported as “inactive”.
In the case of O=C1O[C@H](c2ccccc2)[C@H](c2ccccc2)N2[C@H]1[C@@H](C(=O)NC[C@@H](O)c1ccccc1)[C@]1(C(=O)Nc3ccc(C#CC4=CCCCC4)cc31)[C@H]2c1ccccc1OCCO, the cytotoxicity call is reported as “active”.
Cc1ccc(S(=O)(=O)N[C@@H](Cc2ccccc2)C(=O)NCCCn2cc(C(=O)NO)nn2)cc1 was tested, and the cytotoxicity call was “inactive”.
In the case of C=CCC[C@H](Cc1ccc(F)cc1)C(=O)OC[C@@H](Cc1c[nH]c2ccccc12)NC(=O)[C@H](CC=C)CC(=O)N(CCO)Cc1ccccc1, the cytotoxicity call is reported as “active”.
For C[C@@H]1CCCCO[C@@H](CN(C)Cc2ccc3c(c2)OCO3)[C@H](C)CN([C@@H](C)CO)C(=O)c2cc(NC(=O)Nc3ccc(C(F)(F)F)cc3)ccc2O1, the cytotoxicity call was “active”.
Cc1ccccc1-c1ccc2c(c1)O[C@@H](CN(C)C(=O)Nc1ccc(C(F)(F)F)cc1)[C@@H](C)CN([C@@H](C)CO)S2(=O)=O was tested, and the cytotoxicity call was “active”.
